Potency data for seven compounds are collected here from PubChem BioAssay AID1347051 (National Center for Advancing Translational Sciences (NCATS), 2019).

The campaign covered roughly 1,400 compounds. About 980 (70%) were called active. Not shown: some 16% with an inconclusive outcome. Calls follow the shape of the full dose curve. The set was probably picked from earlier hits. Only a sample is shown.
Potency is read from the fitted curve at half-maximal effect.

The nature of the assay: Natriuretic polypeptide receptor (hNpr1) antagonism - Counterscreen GloSensor control cell line. Also: nearly all actives have a fitted effect of over 70% in size. The note with it: HEK293 GloSensor cGMP, SNP-stimulated, luminescence; series mostly up to 57.6 µM. Here is the method: cGMP production was measured using a circular permutated firefly luciferase (FLuc) enzyme functionally linked to the cGMP binding domain of human phosphodiesterase 5 (GloSensor technology pGS-40F, (Fan, F. et al. 2008). The cGMP-sensor was expressed in human embryonic kidney 293 (HEK-293) cells and FLuc activity was measured after stimulation with the NO-donor sodium nitroprusside (SNP). SNP activates the endogenously expressed soluble guanylyl cyclase (GC) producing cGMP which then binds to the GloSensor resulting in FLuc activation, the enzymatic activity of which can be measured as bioluminescence with addition of luciferin substrate. F. Fan, B. F. Binkowski, B. L. Butler, P. F. Stecha, M. K. Lewis, K. V. Wood, Novel genetically encoded biosensors using firefly luciferase. ACS Chem Biol 3, 346-351 (2008).
PROTOCOL TABLE (as described by Inglese J, Shamu CE and Guy RK. 2007) SEQUENCE No. (e.g., 1, 2, 3, etc.); PARAMETER (e.g., Cells, Incubation, Reagent, etc.); VALUE and DESCRIPTION. 1. Cells. Seed 1500 HEK293 cGMP-sensor cells per well in 4uL into Greiner 1536-well white/solid bottom high base, TC plates. 2. Incubation. Incubate plated cells at 37C in 5% CO2, 95% RH overnight. 3. Reagent. Add 1uL per well GloSensor reagent from Promega (2% final concentration) or CO2 independent media vehicle control to respective columns of Greiner 1536-well plates. 4. Incubation. Incubate plated cells at room temperature for 2 h, protect from light. 5. Compounds. Library compounds and DMSO vehicle control added at 23nL per well, transferred by Pin Tool. 6. Incubation. Incubate plated cells for 30 min. at room temperature, protect from light. 7. Detector. GloSensor baseline pre-read luminescence measured using CCD-based camera (Viewlux). 8. Compound. Add 1uL of sodium nitroprusside (SNP) to 50 uM final concentration to stimulate soluble guanylyl cyclase (GC) or CO2 independent media as vehicle control. 9. Incubation. Incubate treated cells at room temperature for 20 min., protect from light. 10. Detector. GloSensor post-SNP luminescence measured using CCD-based camera (Viewlux). NOTES (numbers refer to Sequence numbers above; values are from representative experiments) 1. HEK293 cells expressing GIP/pGS-40F were grown to 85-95% confluence (48-72 h) in T175 culture flasks (CO2 independent media supplemented with 10% FBS, 1% Pen/Strep antibiotics, and 1 ug/mL puromycin). Trypsinize and harvest cells from T175 culture flasks and filter through 40 um cell strainer. Cells counted with Invitrogen Countess (30,000,000 - 50,000,000 cells/flask). Cells diluted to a final concentration of 375 cells/uL in CO2 independent media and a Millipore multidrop used to dispense 1500 cells per well (4uL/well) into 13 1536-well Greiner White/Solid bottom, high base tissue-culture treated (TC) plates and one Aurora 1536-well Black/Clear bottom, low base, TC plate (for visual inspection of cell health throughout the duration of the assay). 2. Cells incubated for 24 h. at 37C in 95% RH incubator with metal lid having gas-exchange holes. 3. Prepare GloSensor Reagent (Promega): Reconstitute GloSensor luciferase substrate by adding 8.2mL Hepes buffer to 250mg substrate, mix well, protect from light and stored at -80C. Prepare a fresh 12% GloSensor solution in CO2 independent supplemented plating media (see above). Mix well and store at ambient temperature, protected from light. 1uL 12% GloSensor Luciferase Reagent added (2% final concentration) to respective columns of 13 x 1536-well Greiner plate with BioRaptr, 1uL CO2 independent plating media added to respective columns as vehicle control with BioRaptr. 4. Cells incubated for 2 h. at ambient temperature, protected from light with metal lid having gas-exchange holes. 5. 23nL of library compounds or DMSO vehicle control transferred to 13 Greiner white/solid bottom high base, TC plates in 11 interplate 1:3 titrations (see Yasgar, A. et al. 2008) with Pintool. 6. […]
On the technique in general: A counterscreen serves to expose hits that act by an unwanted route or on another target.
For the compound `COc1cc2c(cc1OCc1ccncc1)NC(=O)C21CCN(c2ncc(F)cn2)CC1`, the Potency is 44.4 µM (active).
Under `COc1cc2c(cc1Oc1cccc(N(C)C)c1)NC(=O)C21CCN(CCC(C)C)CC1` stands 31.4 µM (active).
Take `COc1cc2c(cc1Oc1cccc(N(C)C)c1)NC(=O)C21CCN(Cc2ccccn2)CC1`: the Potency is 19.3 µM (active).
To `COc1cc2c(cc1Oc1cccc(N(C)C)c1)NC(=O)C21CCN(c2cnccn2)CC1` belongs 21.7 µM (active).
Under `CCC(CC)c1cc([C@H]2CN3CC[C@H]2C[C@@H]3CNC(=O)NCc2ccccc2)nc(-c2ccncc2)n1` stands “inactive”.
Under `CCC(CC)c1cc([C@H]2CN3CC[C@H]2C[C@@H]3CNS(=O)(=O)c2ccccc2C#N)nc(-c2ccncc2)n1` stands “inactive”; under `CCC(CC)c1cc([C@H]2CN3CC[C@H]2C[C@@H]3CNS(=O)(=O)Cc2ccccc2)nc(-c2ccncc2)n1`, “inactive”.
